Reference: PubChem BioAssay (Tox21)
A number with no mark means an inactive call. Records with an inconclusive call do not appear. A call without a number means that no potency is given here. Activity calls are given as the source filed them. Unless noted, calls follow the shape of the full dose curve.

Tests used:
[1] = target: KiSS-1 receptor (Homo sapiens) (UniProt Q969F8); test: Human kisspeptin (KISS1R) small molecule agonists, calcium flux assay in KISS1R-HEK293 cells (AID 1920064; active = well fitted activation curve with a large enough effect in the repeat runs)
Sequence of KiSS-1 receptor (Homo sapiens) (Q969F8 whole entry, looked up): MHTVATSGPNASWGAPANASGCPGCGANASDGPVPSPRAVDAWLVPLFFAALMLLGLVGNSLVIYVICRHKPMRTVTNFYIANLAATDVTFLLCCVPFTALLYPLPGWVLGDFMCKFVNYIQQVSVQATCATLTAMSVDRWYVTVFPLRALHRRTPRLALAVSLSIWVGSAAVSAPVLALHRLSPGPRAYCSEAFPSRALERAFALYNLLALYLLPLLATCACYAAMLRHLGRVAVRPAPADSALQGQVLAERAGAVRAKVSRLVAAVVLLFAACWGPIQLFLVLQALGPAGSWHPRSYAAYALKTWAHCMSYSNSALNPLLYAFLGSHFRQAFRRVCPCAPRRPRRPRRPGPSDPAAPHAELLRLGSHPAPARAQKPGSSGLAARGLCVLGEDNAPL
Outline: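 Stable human KISS1R HEK293 line; 18 h plating, 37 C/5% CO2; calcium dye 1 h 37 C; compound pin transfer; kinetic fluorescence Ex/Em 480/540, 3 min.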

[2] = p53 small molecule agonists, cell-based qHTS assay with human liver microsomes: qHTS cell viability counter screen (AID 1963579); also: nearly all actives have a fitted effect of over 45% in size
Outline: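 Tox21 library compounds, delivered from DMSO stocks, were tested on p53RE-bla cells together with 0.5 mg/mL human liver microsomes and 0.5 mg/mL NADPH (final) over 16 h at 37 C; CellTiter-Glo luminescence served as the cytotoxicity measure.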

[3] = p53 small molecule agonists, cell-based qHTS assay with rat liver microsomes: qHTS cell viability counter screen (AID 1963580); also: nearly all actives have a fitted effect of over 45% in size
Outline: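 p53RE-bla HCT-116 cells were exposed 16 h at 37 C to compounds with rat liver microsomes (0.5 mg/mL) and NADPH (0.5 mg/mL). Viability was measured in the same wells as ATP content by CellTiter-Glo luminescence.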

[4] = p53 small molecule agonists, cell-based qHTS assay: qHTS cell viability counter screen (AID 1963581); also: nearly all actives have a fitted effect of over 45% in size
Outline: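 HCT-116 p53RE-bla cells, 4,000/well, plated 5 h before compound pin transfer; 16 h at 37 C; bla substrate 2 h RT; then CellTiter-Glo, 30 min RT, luminescence.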

[5] = target: 5-hydroxytryptamine receptor 2A (Homo sapiens) (UniProt P28223); test: 5-hydroxytryptamine receptor 2A (HTR2A) small molecule antagonists, cell-based qHTS assay (AID 1963586); also: nearly all actives have a fitted effect of over 45% in size; also: potency is read from the fitted curve at half-maximal effect
Sequence of 5-hydroxytryptamine receptor 2A (Homo sapiens) (P28223 whole entry, looked up): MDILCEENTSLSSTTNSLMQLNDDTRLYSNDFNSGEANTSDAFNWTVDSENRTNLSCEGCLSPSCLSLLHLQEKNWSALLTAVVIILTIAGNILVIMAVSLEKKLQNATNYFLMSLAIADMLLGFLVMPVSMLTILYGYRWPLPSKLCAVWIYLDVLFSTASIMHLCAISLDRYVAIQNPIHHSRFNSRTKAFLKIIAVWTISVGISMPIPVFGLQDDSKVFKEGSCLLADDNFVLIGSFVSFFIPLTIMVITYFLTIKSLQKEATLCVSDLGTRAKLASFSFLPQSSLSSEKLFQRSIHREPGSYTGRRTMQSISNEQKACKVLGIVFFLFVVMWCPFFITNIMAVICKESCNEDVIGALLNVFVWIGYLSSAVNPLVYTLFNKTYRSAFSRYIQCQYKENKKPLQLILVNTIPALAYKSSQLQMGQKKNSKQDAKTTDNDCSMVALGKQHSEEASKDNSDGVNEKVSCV
Outline: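 Antagonist-mode intracellular calcium assay: DOI (4 nM) added after 5 min compound pre-incubation at room temperature to dye-loaded HTR2A-CHO cells. Fluorescence followed for 3 min, sampled every second.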

[6] = target: 5-hydroxytryptamine receptor 2A (Homo sapiens) (UniProt P28223); test: 5-hydroxytryptamine receptor 2A (HTR2A) small molecule agonists, cell-based qHTS assay (AID 1963587); also: nearly all actives have a fitted effect of over 30% in size; also: potency is read from the fitted curve at half-maximal effect
Outline: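 CHO cells stably expressing human HTR2A, plated 18 h, loaded with calcium dye 1 h at 37 C. Agonist mode: compounds added and intracellular calcium fluorescence recorded kinetically for 2 min at 1 sec intervals.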

[7] = target: Muscarinic acetylcholine receptor M1 (Homo sapiens) (UniProt P11229); test: Cholinergic receptor muscarinic 1 (CHRM1) small molecule antagonists, cell-based qHTS assay (AID 1963588); also: nearly all actives have a fitted effect of over 40% in size; also: potency is read from the fitted curve at half-maximal effect
Sequence of Muscarinic acetylcholine receptor M1 (Homo sapiens) (P11229 whole entry, looked up): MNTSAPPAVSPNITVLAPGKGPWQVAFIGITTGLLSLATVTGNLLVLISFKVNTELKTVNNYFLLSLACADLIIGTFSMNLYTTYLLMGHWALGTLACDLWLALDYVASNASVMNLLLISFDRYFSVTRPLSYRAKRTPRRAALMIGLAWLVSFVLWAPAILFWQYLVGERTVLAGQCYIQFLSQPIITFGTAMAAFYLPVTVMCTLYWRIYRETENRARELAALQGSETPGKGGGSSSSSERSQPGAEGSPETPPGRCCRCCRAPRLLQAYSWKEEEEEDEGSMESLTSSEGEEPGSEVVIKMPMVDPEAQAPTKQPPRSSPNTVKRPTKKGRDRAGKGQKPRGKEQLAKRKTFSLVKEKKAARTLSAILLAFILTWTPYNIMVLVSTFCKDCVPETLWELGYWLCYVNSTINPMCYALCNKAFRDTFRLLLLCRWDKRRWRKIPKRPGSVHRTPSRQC
Outline: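 CHRM1-CHO calcium-flux assay, antagonist mode. Cells were seeded 18 h, dye-loaded 1 h at 37 C and given compound for 5 min at RT, then acetylcholine was added at 50nM. FDSS fluorescence was read 3 min; 15 concentrations, three runs.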

[8] = target: Muscarinic acetylcholine receptor M1 (Homo sapiens) (UniProt P11229); test: Cholinergic receptor muscarinic 1 (CHRM1) small molecule agonists, cell-based qHTS assay (AID 1963589); also: nearly all actives have a fitted effect of over 35% in size
Outline: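 Human M1 in stable CHO line; 18 h plating, 1 h dye load 37 C; cpd added (agonist mode); Ca2+ fluorescence kinetic read, 1 s intervals; 15 conc, 3 runs.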

[9] = cAMP Responsive Elements (CRE) small molecule agonists, cell-based qHTS assay (AID 1963590)
Outline: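 HEK 293T CRE-bla, 2,000 cells/well, 18 h preincubation 37 C/5% CO2; cpds (DMSO) pinned, 3 h; LiveBLAzer B/G FRET substrate, 2 h RT.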

[10] = cAMP Responsive Elements (CRE) small molecule antagonists, cell-based qHTS assay (AID 1963591; active = well fitted inhibition curve with a large enough effect in the signal ratio in the repeat runs, not every such curve was filed as active; the % refers to the signal ratio)
Outline: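 Beta-lactamase reporter read by FRET substrate (LiveBLAzer B/G) after 2 h at room temperature. CRE-bla HEK293T cells had received compound plus 0.25 uM (final) NKH477 for 3 h at 37 °C.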

[11] = target: Beta-2 adrenergic receptor (Homo sapiens) (UniProt P07550); test: Adrenergic beta2 receptor (ADRB2) small molecule antagonists, cell-based qHTS assay (AID 1963592); also: nearly all actives have a fitted effect of over 50% in size; also: potency is read from the fitted curve at half-maximal effect
Sequence of Beta-2 adrenergic receptor (Homo sapiens) (P07550 whole entry, looked up): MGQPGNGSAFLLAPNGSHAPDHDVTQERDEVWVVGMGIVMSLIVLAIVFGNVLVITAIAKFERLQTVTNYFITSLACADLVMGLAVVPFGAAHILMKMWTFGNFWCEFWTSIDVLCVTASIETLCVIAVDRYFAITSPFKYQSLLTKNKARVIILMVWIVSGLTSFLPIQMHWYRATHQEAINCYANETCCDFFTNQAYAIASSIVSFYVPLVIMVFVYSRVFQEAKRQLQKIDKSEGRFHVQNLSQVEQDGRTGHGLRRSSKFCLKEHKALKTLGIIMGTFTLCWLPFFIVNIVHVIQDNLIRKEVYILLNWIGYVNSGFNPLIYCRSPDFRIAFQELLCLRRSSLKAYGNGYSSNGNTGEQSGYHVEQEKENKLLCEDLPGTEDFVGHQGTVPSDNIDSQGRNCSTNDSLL
Outline: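 Cells (CHO, stable ADRB2 overexpression) incubated 18-20hr at 37C; compounds added from DMSO; agonist mix (1nM isoproterenol, 100uM IBMX, 25uM Ro-20-1724) added; 0.5hr RT; d2-cAMP and anti-cAMP-cryptate added; 1hr RT; 665/615 nm read.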

[12] = target: Beta-2 adrenergic receptor (Homo sapiens) (UniProt P07550); test: Adrenergic beta2 receptor (ADRB2) small molecule agonists, cell-based qHTS assay (AID 1963593);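 also: CHO cells stably overexpressing human ADRB2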
Outline: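 CHO cells stably over-expressing ADRB2 were plated overnight at 37C, then dosed with compounds plus a stimulation mix containing 100uM IBMX and 25uM Ro-20-1724 for 0.5hr at room temperature. cAMP was measured by HTRF competition, 1hr.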

[13] = target: D(2) dopamine receptor (Homo sapiens) (UniProt P14416); test: Dopamine D2 receptor (DRD2) small molecule agonists, cell-based qHTS assay (AID 1963594); also: nearly all actives have a fitted effect of over 35% in size; also: potency is read from the fitted curve at half-maximal effect
Sequence of D(2) dopamine receptor (Homo sapiens) (P14416 whole entry, looked up): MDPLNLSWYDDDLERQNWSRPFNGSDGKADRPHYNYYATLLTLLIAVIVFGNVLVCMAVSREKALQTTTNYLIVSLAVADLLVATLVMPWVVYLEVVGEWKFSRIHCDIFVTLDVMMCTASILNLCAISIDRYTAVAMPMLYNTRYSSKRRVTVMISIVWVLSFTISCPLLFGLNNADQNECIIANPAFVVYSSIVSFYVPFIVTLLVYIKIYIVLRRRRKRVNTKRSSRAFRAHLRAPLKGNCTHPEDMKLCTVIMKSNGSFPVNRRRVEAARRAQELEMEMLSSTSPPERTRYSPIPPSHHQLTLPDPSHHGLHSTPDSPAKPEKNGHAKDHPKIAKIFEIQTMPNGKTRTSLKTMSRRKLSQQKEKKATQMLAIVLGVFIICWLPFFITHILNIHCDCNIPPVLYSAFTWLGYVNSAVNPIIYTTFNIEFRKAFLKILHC
Outline: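 HEK293 cells stably expressing human DRD2, pre-treated with PDE inhibitor Ro20-1724 (0.1 mM final) and compound 10 min at room temperature, then stimulated with NKH477 (200nM […]) for 30 min. cAMP read by HTRF (665/620 nm).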

[14] = G protein-coupled receptor (GPCR) small molecule agonists, calcium flux assay: HEK293 wild type cell line counter screen (AID 1920065)
Outline: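 Kinetic fluorescence at Ex/Em 480/540, recorded every second over 3 min, served as the read-out after compound addition. Each compound was tested at 15 concentrations in triplicate on cells pre-loaded with calcium dye for 1 h.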

[15] = p53 small molecule agonists, cell-based qHTS assay with human liver microsomes (AID 1963577); also: potency is read from the fitted curve at half-maximal effect;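 as to activation: p53 response element beta-lactamase reporter cells with liver microsomes plus NADPH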
Outline: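 Metabolically competent format: test substances, human liver microsomes and NADPH (both 0.5 mg/mL final) incubated with p53RE-bla cells 16 h at 37 C. Beta-lactamase reporter signal then quantified by fluorescence.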

[16] = p53 small molecule agonists, cell-based qHTS assay with rat liver microsomes (AID 1963578)
Outline: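 Each plate received p53RE-bla cells, then compound, then rat liver microsomes and NADPH (both 0.5 mg/mL final). Plates were held 16 h at 37 C, and beta-lactamase activity was detected with LiveBLAzer over 2 h.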

[17] = target: D(2) dopamine receptor (Homo sapiens) (UniProt P14416); test: Dopamine D2 receptor (DRD2) small molecule antagonists, cell-based qHTS assay (AID 1963595; active = well fitted inhibition curve with a large enough effect in the signal ratio in the repeat runs, with a control signal flat; the % refers to the signal ratio; also: potency is read from the fitted curve at half-maximal effect)
Outline: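 DRD2-HEK293; 0.1 mM Ro20-1724; cpd 10 min RT; NKH477 200 nM + quinpirole 12 nM, 30 min RT; HTRF cAMP (cAMP-d2/anti-cAMP cryptate), 665/620 nm ratio after 1 h.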

[18] = target: Gonadotropin-releasing hormone receptor (Homo sapiens) (UniProt P30968); test: Human gonadotropin-releasing hormone receptor (GnRHR) small molecule agonists, calcium flux assay in GnRHR-HEK293 cells (AID 1920063); also: nearly all actives have a fitted effect of over 35% in size
Sequence of Gonadotropin-releasing hormone receptor (Homo sapiens) (P30968 whole entry, looked up): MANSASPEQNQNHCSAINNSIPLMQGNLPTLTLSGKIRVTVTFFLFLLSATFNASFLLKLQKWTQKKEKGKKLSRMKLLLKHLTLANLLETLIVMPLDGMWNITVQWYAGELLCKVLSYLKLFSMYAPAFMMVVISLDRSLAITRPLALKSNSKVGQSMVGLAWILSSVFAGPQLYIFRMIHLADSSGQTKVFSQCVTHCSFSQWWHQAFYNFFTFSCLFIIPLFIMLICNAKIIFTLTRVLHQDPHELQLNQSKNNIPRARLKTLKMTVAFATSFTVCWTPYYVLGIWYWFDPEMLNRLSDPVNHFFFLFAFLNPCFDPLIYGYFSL
Outline: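 GnRHR-HEK293, 1500 cells/well, 18 h 37 C/5% CO2; Ca dye 1 h 37 C; cpd pinned (DMSO), agonist mode; kinetic FL 480/540, 3 min, 1 s reads; 15 conc, n=3.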

[19] = p53 small molecule agonists, cell-based qHTS assay (AID 1963582; active = well fitted activation curve with a large enough effect in the signal ratio in the repeat runs, not every such curve was filed as active; the % refers to the signal ratio; also: potency is read from the fitted curve at half-maximal effect)
Outline: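 Reporter line: p53RE-bla. Pre-incubation 5 h, 37 C, 5% CO2; compound (DMSO, pin tool) 16 h, 37 C; B/G FRET substrate 2 h RT; fluorescence intensity read.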

O=C(/C=C/c1ccccc1)NCCO
Potency [1]: inactive
Potency [2]: inactive
Potency [3]: inactive
Potency [4]: inactive
Potency [5]: inactive
Potency [6]: 21.3 µM (active)
Potency [7]: inactive
Potency [8]: inactive
Potency [9]: inactive
Potency [10]: inactive
Potency [11]: inactive
Potency [12]: inactive
Potency [13]: inactive

CN1CCN(CCC(=O)N2c3ccccc3Sc3ccc(C(F)(F)F)cc32)CC1
Potency [1]: inactive
Potency [14]: inactive
Potency [15]: inactive
Potency [16]: inactive
Potency [3]: inactive
Potency [5]: 4.1 µM (active)
Potency [7]: 0.146 µM (active)
Potency [8]: inactive
Potency [11]: 29.8 µM (active)
Potency [13]: inactive
Potency [17]: inactive

C=CC(=O)OCCCCCCOC(=O)C=C
Potency [18]: inactive
Potency [14]: inactive
Potency [15]: inactive
Potency [2]: inactive
Potency [3]: inactive
Potency [4]: inactive
Potency [5]: inactive
Potency [6]: inactive
Potency [7]: inactive
Potency [8]: inactive
Potency [10]: inactive
Potency [11]: inactive
Potency [13]: inactive
Potency [17]: inactive

OC(CN1CCC(Cc2ccc(F)cc2)CC1)c1ccc(Cl)cc1 (configuration not stated)
Potency [14]: inactive
Potency [15]: inactive
Potency [16]: inactive
Potency [2]: inactive
Potency [3]: inactive
Potency [5]: 1.63 µM (active)
Potency [8]: inactive
Potency [9]: inactive
Potency [10]: inactive
Potency [13]: inactive
Potency [17]: inactive

COc1ccccc1OCCNCC(O)COc1cccc2[nH]c3ccccc3c12 (configuration not stated)
Potency [18]: inactive
Potency [14]: inactive
Potency [16]: inactive
Potency [2]: inactive
Potency [3]: inactive
Potency [4]: inactive
Potency [19]: inactive
Potency [10]: inactive

C1=CC2C3C=CC(C3)C2C1 (configuration not stated)
Potency [14]: inactive
Potency [16]: inactive
Potency [19]: inactive
Potency [6]: 54 µM (active)
Potency [7]: inactive
Potency [10]: inactive
Potency [11]: inactive

O=C1Cc2ccccc2C1
Potency [5]: inactive
Potency [6]: inactive
Potency [7]: inactive
Potency [8]: inactive
Potency [11]: inactive
Potency [13]: inactive
Potency [17]: inactive

S=P(N1CC1)(N1CC1)N1CC1
Potency [1]: inactive
Potency [14]: inactive
Potency [15]: 34.1 µM (active)
Potency [2]: inactive
Potency [3]: inactive
Potency [4]: inactive
Potency [19]: inactive
Potency [5]: inactive
Potency [7]: inactive
Potency [9]: inactive
Potency [13]: inactive

COC(=O)[C@H]1[C@H]2C[C@@H]3c4[nH]c5cc(OC)ccc5c4CCN3C[C@H]2C[C@@H](OC(=O)/C=C/c2ccc(O)c(OC)c2)[C@@H]1OC
Potency [14]: inactive
Potency [16]: inactive
Potency [2]: inactive
Potency [3]: inactive
Potency [4]: inactive
Potency [5]: inactive
Potency [6]: 19 µM (active)
Potency [7]: inactive
Potency [13]: inactive

Cc1cc2c(cc1C(F)(F)F)N(C(=O)Nc1ccc(Oc3cccnc3C)nc1)CC2
Potency [1]: inactive
Potency [14]: inactive
Potency [15]: inactive
Potency [16]: inactive
Potency [2]: inactive
Potency [4]: inactive
Potency [6]: inactive
Potency [7]: inactive
Potency [8]: inactive
Potency [11]: 27.7 µM (active)
Potency [13]: inactive
Potency [17]: 6.2 µM (active)

O=C(O)c1cc(C(=O)O)cc(C(=O)O)c1
Potency [1]: inactive
Potency [14]: inactive
Potency [15]: inactive
Potency [16]: inactive
Potency [2]: inactive
Potency [3]: inactive
Potency [4]: inactive
Potency [19]: inactive
Potency [5]: inactive
Potency [6]: inactive
Potency [7]: inactive
Potency [9]: inactive
Potency [12]: inactive
Potency [13]: inactive
Potency [17]: inactive

NCCCC(O)(P(=O)(O)O)P(=O)(O)O
Potency [1]: inactive
Potency [14]: inactive
Potency [4]: inactive
Potency [19]: inactive
Potency [9]: inactive
Potency [12]: inactive
Potency [13]: inactive
Potency [17]: inactive

NC1=NCC2c3ccccc3Cc3ccccc3N12 (configuration not stated)
Potency [1]: inactive
Potency [14]: inactive
Potency [15]: inactive
Potency [2]: inactive
Potency [3]: inactive
Potency [19]: inactive
Potency [7]: inactive
Potency [8]: inactive
Potency [9]: inactive
Potency [11]: inactive
Potency [13]: 4.92 µM (active)
Potency [17]: inactive

CCN(CC)CCCC(C)Nc1c2ccc(Cl)cc2nc2ccc(OC)cc12 (configuration not stated)
Potency [1]: inactive
Potency [14]: inactive
Potency [2]: inactive
Potency [4]: inactive
Potency [19]: 19.9 µM (active)

C1CN(SSN2CCOCC2)CCO1
Potency [1]: inactive
Potency [14]: inactive
Potency [15]: inactive
Potency [2]: inactive
Potency [3]: inactive
Potency [19]: inactive
Potency [5]: inactive
Potency [7]: inactive
Potency [8]: inactive
Potency [11]: inactive
Potency [13]: inactive
Potency [17]: inactive

CC(=O)c1c(C)c([N+](=O)[O-])c(C(C)(C)C)c([N+](=O)[O-])c1C
Potency [1]: inactive
Potency [14]: inactive
Potency [15]: inactive
Potency [16]: inactive
Potency [2]: inactive
Potency [3]: inactive
Potency [4]: inactive
Potency [19]: inactive
Potency [5]: inactive
Potency [6]: inactive
Potency [7]: inactive
Potency [8]: inactive
Potency [10]: inactive
Potency [11]: inactive
Potency [12]: inactive
Potency [13]: inactive
Potency [17]: inactive

C=CC(C)=CCC=C(C)C
Potency [14]: inactive
Potency [15]: inactive
Potency [16]: inactive
Potency [2]: inactive
Potency [3]: inactive
Potency [4]: inactive
Potency [19]: inactive
Potency [6]: inactive
Potency [7]: inactive
Potency [8]: inactive
Potency [9]: inactive
Potency [11]: inactive
Potency [12]: inactive
Potency [13]: inactive
Potency [17]: inactive

CC(C)(C)NC(=O)[C@@H]1C[C@@H]2CCCC[C@@H]2CN1C[C@@H](O)[C@H](Cc1ccccc1)NC(=O)[C@H](CC(N)=O)NC(=O)c1ccc2ccccc2n1
Potency [1]: inactive
Potency [14]: inactive
Potency [11]: inactive
Potency [13]: inactive
Potency [17]: inactive
